{"source": "PubChem BioAssay AID463173", "about": "(ICCB-Longwood Screening Facility, Harvard Medical School, 2010)", "note": "Hit rate of the full screen: of about 52,000 compounds, about 4,300 (8.3%) were called active. What follows is part of a selection rich in actives, with near analogues and random picks from the rest. Unmarked numbers belong to inactive results. Rule as the data show it: active = survival mostly below about 52% (no sharp cut-off); inactive = mostly above about 56%.", "data": [{"tested_on": "DeltatarO mutant", "assay": "S. aureus survival, RN4220 and DeltatarO strains – OD600, teichoic acid synthesis inhibitors, primary screen (AID 463173)", "conditions": "S. aureus RN4220 wild type/DeltatarO growth, OD600, 18 h, active compounds read low, screened at 18.75 µg/mL (by protocol)", "values": [{"smiles": "Cc1cc(C)nc(NCC(C)c2ccccc2)n1", "note": "(centres undefined)", "survival": "81%"}, {"smiles": "CCOc1ccc(NCc2nc3ccccc3n2CCOc2ccc(C)cc2)cc1", "survival": "1% (active)"}, {"smiles": "CCCCN(CCCC)CCCNC(=O)c1ccc2nc(N3CCCCC3)sc2c1", "survival": "102%"}, {"smiles": "O=C(CSc1nnc(-c2ccccc2)o1)N1CCCc2ccccc21", "survival": "80%"}, {"smiles": "Cc1ccc(S(=O)(=O)c2cnc(SC(C)C(=O)Nc3ccccc3)[nH]c2=O)cc1", "note": "(centres undefined)", "survival": "71%"}, {"smiles": "COc1ccc(-c2nc3ccccc3o2)cc1NC(=O)COc1ccc(C(C)(C)C)cc1", "survival": "4% (active)"}, {"smiles": "Cc1ccc(N(CC(C)C)S(=O)(=O)c2nnc(NC(=O)c3ccco3)s2)cc1", "survival": "44% (active)"}, {"smiles": "COc1ccc(N(C(=O)c2snc(C(N)=O)c2N)C(C(=O)NCc2ccc(F)cc2)c2ccc(C)o2)c(OC)c1", "note": "(centres undefined)", "survival": "67%"}, {"smiles": "Cc1cccc(C(=O)NNc2ncnc3c2cnn3-c2ccc(C)cc2C)c1", "survival": "106%"}, {"smiles": "COc1cc(CNCCSc2nnnn2C)ccc1OCc1ccc(F)cc1", "survival": "122%"}, {"smiles": "CC(=O)Nc1ccc(NC(=O)c2ccc3c(c2)CCN3S(=O)(=O)c2ccc(C)cc2)cc1", "survival": "62%"}, {"smiles": "Cc1nc(-c2ccccc2)sc1-c1ccc(SCC(=O)Nc2ccc(F)cc2F)nn1", "survival": "19% (active)"}, {"smiles": "Cn1nnnc1SCC(=O)N1CCCc2ccccc21", "survival": "81%"}, {"smiles": "COc1ccc(CN2CCN(S(=O)(=O)c3ccc(NC(C)=O)cc3)CC2)c(OC)c1OC", "survival": "61%"}, {"smiles": "COc1ccc(OC)c(-c2noc(N3CCN(c4ccc(Cl)cc4)CC3)n2)c1", "survival": "88%"}, {"smiles": "Cc1ccc(C)c(N(C)C(=O)CCNC(=O)Cn2cnc3ccccc3c2=O)c1", "survival": "69%"}, {"smiles": "CCc1cccc(NC(=O)c2cc3c(s2)-c2ccccc2OC3)c1", "survival": "83%"}, {"smiles": "CC(C)(C)C(=O)Nc1ccc(Cl)c(-c2nc3ccccc3[nH]2)c1", "survival": "44%"}, {"smiles": "CCCSCCCNC(=O)CN1C(=O)COc2ccc(S(=O)(=O)N3CCC(C)CC3)cc21", "survival": "90%"}, {"smiles": "Cc1cc(C)cc(NC(=O)C2CCN(S(=O)(=O)c3cn(C)cn3)CC2)c1", "survival": "98%"}, {"smiles": "COc1ccc(NC(=O)c2cc(S(=O)(=O)N3CCCCC3)cn2C)cc1Cl", "survival": "78%"}, {"smiles": "COC(=O)CN1C(=O)CSc2ccc(S(=O)(=O)Nc3c(C)cc(C)cc3C)cc21", "survival": "101%"}, {"smiles": "CCS(=O)(=O)NCCc1csc2nc(-c3ccc(C)cc3)nn12", "survival": "83%"}, {"smiles": "CCOc1ccc(-c2cn3c(n2)sc2cc(C(=O)NCCc4ccc(OC)cc4OC)ccc23)cc1", "survival": "40% (active)"}, {"smiles": "COc1ccc(-c2cc(C(=O)Nc3c(C)n(C)n(-c4ccccc4)c3=O)no2)cc1", "survival": "46% (active)"}, {"smiles": "CC(C)(C)C(=O)N1CCN(c2nc3c(F)cccc3s2)CC1", "survival": "82%"}, {"smiles": "COc1ccc(NC(=S)N(Cc2ccco2)Cc2cc3cc(C)c(C)cc3[nH]c2=O)cc1", "survival": "38% (active)"}, {"smiles": "Cc1cccc(N2CCN(C(=O)c3cnn(-c4ccc(F)cc4F)c3C3CCN(C(=O)OC(C)(C)C)CC3)CC2)c1C", "survival": "82%"}, {"smiles": "CN(C)c1ccc(C(C(=O)NCC2CCCO2)N(C(=O)Cn2nnc3ccccc32)c2ccc3c(c2)OCO3)cc1", "note": "(centres undefined)", "survival": "90%"}, {"smiles": "CC(=O)Nc1ccc(S(=O)(=O)NC2(C(F)(F)F)C(=O)Nc3c2c(=O)[nH]c(=O)n3-c2ccc(C)c(C)c2)cc1", "note": "(centres undefined)", "survival": "81%"}, {"smiles": "O=C(C1CCN(c2ncnc3c2nc2n3CCCCC2)CC1)N1CCN(c2cccc(Cl)c2)CC1", "survival": "64%"}, {"smiles": "COc1cc(CN2CCc3nc(Nc4ccc5c(c4)OCCO5)ncc3C2)cc(OC)c1OC", "survival": "91%"}, {"smiles": "Cc1ccc(/C=C/c2onc(C)c2S(=O)(=O)N2CCC(C(=O)NCc3ccco3)CC2)cc1", "survival": "74%"}, {"smiles": "COc1ccccc1-c1nnc(SCCOc2ccccc2C)o1", "survival": "73%"}, {"smiles": "CCOC(=O)c1cc(S(=O)(=O)N2CCN(c3ccc(C(C)=O)cc3)CC2)[nH]n1", "survival": "126%"}, {"smiles": "CCCCOc1ccccc1C(=O)N(Cc1cccc(F)c1)C1CCS(=O)(=O)C1", "note": "(centres undefined)", "survival": "75%"}, {"smiles": "CCN(Cc1ccccc1)C(=O)c1cc2ccc3cccnc3c2[nH]1", "survival": "49%"}, {"smiles": "COC(=O)C1=NN(C(=O)c2cccc(OC)c2)C(C)(O)C1", "note": "(centres undefined)", "survival": "104%"}, {"smiles": "O=C(CSc1nc(-c2cccc(Cl)c2)nc2cc(=O)[nH]n12)Nc1ccccc1", "survival": "71%"}, {"smiles": "COc1cccc(/C=N/NC(=O)COc2c(C)cccc2C)c1O", "survival": "88%"}, {"smiles": "Cc1cc(F)ccc1NC(=O)Cn1cc(S(=O)(=O)NC(C)C)c(S(=O)(=O)NC(C)C)c1", "survival": "90%"}, {"smiles": "Cc1cc(C)cc(OCC(=O)Nc2cccc3cccnc23)c1", "survival": "73%"}, {"smiles": "CCCCN1C(=O)c2[nH]nc(-c3ccccc3O)c2C1c1ccc(C(C)(C)C)cc1", "note": "(centres undefined)", "survival": "88%"}, {"smiles": "O=C(c1ccc2c(c1)CCN2S(=O)(=O)c1ccccc1)N1CCN(c2cccc(Cl)c2)CC1", "survival": "45%"}, {"smiles": "Cc1ccc(OCc2nc3ccccc3n2Cc2ccccc2Cl)cc1", "survival": "-8% (active)"}, {"smiles": "CCOC(=O)c1nnn(C(CC)C(=O)Nc2c(C)cccc2C)c1C(=O)OCC", "note": "(centres undefined)", "survival": "100%"}, {"smiles": "Cc1cccc(N2CCN(S(=O)(=O)c3nnc(NC(=O)c4ccc(Cl)cc4)s3)CC2)c1", "survival": "54%"}, {"smiles": "Clc1ccc(CN2CCc3nc(Nc4ccc5c(c4)OCCO5)ncc3C2)cc1", "survival": "94%"}, {"smiles": "Cc1ccc(-n2nc(C(=O)N3CCN(c4cc(Cl)ccc4C)CC3)c(=O)n(C)c2=O)cc1", "survival": "116%"}, {"smiles": "O=C(NCc1ccc(F)cc1)c1cc2n(n1)CCCN(Cc1ccc(F)cc1)C2=O", "survival": "64%"}, {"smiles": "CCOc1ccc(NC(=O)C2CCCN(S(=O)(=O)c3c(C)noc3/C=C/N(C)C)C2)cc1", "note": "(centres undefined)", "survival": "94%"}, {"smiles": "COc1ccc(Cl)cc1NC(=O)c1cc(S(=O)(=O)N(C)Cc2ccccc2)ccc1F", "survival": "74%"}, {"smiles": "CC(Oc1ccc(F)cc1)C(=O)Nc1cc(-c2ccc(F)c(F)c2)no1", "note": "(centres undefined)", "survival": "59%"}, {"smiles": "Cc1ccc(CCNC(=O)c2ccc3[nH]c(C)c(C)c3c2)cc1", "survival": "116%"}, {"smiles": "Cc1cccc(NC(=O)c2sc3cccc(Cl)c3c2Cl)c1", "survival": "11% (active)"}, {"smiles": "COc1cc2c(-c3ccccc3C)nc3c(c(C)nn3-c3ccccc3)c2cc1OC", "survival": "35% (active)"}, {"smiles": "COc1ccc(C)cc1NC(=O)CSc1ncc2c(n1)-c1ccc(Cl)cc1N(Cc1ccccc1)S2(=O)=O", "survival": "78%"}, {"smiles": "CCC(Nc1ccc(-c2nc(-c3cccnc3)no2)cc1[N+](=O)[O-])c1ccccc1", "note": "(centres undefined)", "survival": "64%"}, {"smiles": "C=Cc1ccc(Cn2c(C(=O)OC)cc3sc(C)cc32)cc1", "survival": "27% (active)"}, {"smiles": "COCCNC(=O)c1ccc2nc(CCc3ccccc3)oc2c1", "survival": "112%"}, {"smiles": "COc1ccc(-n2c(-c3cccc(F)c3)nc3c(cnn3-c3ccc(C)cc3)c2=O)cc1", "survival": "96%"}, {"smiles": "O=c1c(S(=O)(=O)c2cccc(Cl)c2)cn(Cc2ccccc2)c2cc(N3CCOCC3)c(F)cc12", "survival": "83%"}, {"smiles": "CSc1nc(N)c(C#N)c(C(C)C)c1C#N", "survival": "75%"}, {"smiles": "CCOC(=O)c1cccc(NC(=O)c2cc(S(=O)(=O)N3CCCCCC3)cn2C)c1", "survival": "74%"}, {"smiles": "CCn1c(=O)c2cc(C(=O)Nc3cccc(C(F)(F)F)c3)sc2c2ccccc21", "survival": "84%"}, {"smiles": "O=C(CSc1nnnn1C1CCCC1)c1ccc2c(c1)OCCO2", "survival": "70% (active)"}, {"smiles": "CCCCN1C(=O)C(O)(CC(=O)c2ccc(C(C)(C)C)cc2)c2ccccc21", "note": "(centres undefined)", "survival": "28%"}, {"smiles": "COc1ccccc1OC(C)C(=O)N1CCC(c2nc3ccccc3s2)CC1", "note": "(centres undefined)", "survival": "2% (active)"}, {"smiles": "COc1cc(OC)c(NC(=O)c2sc3nc4n(c(=O)c3c2C)CCCC4)cc1Cl", "survival": "64%"}, {"smiles": "CC(C)OCCCN(Cc1ccco1)C(=O)c1cc2c(s1)-c1ccccc1OC2", "survival": "-5% (active)"}, {"smiles": "CN(C)c1cccc(C(=O)Nc2ccc(-c3nc4ccccc4s3)cc2)c1", "survival": "106%"}, {"smiles": "Cc1cccc(N(CC(=O)NCCSCc2ccccc2)S(=O)(=O)c2ccccc2)c1C", "survival": "57%"}, {"smiles": "CC(C)NC(=O)C1CCN(C(=O)c2cc3sccc3n2Cc2ccc(Cl)cc2)CC1", "survival": "65%"}, {"smiles": "CCCCOc1ccc(C(=O)Nc2cccc(-c3nc4cccnc4s3)c2)cc1", "survival": "92%"}, {"smiles": "CCOCCc1nn2c(=O)cc(COC(=O)c3ccc(NC(=O)C(C)(C)C)cc3)nc2s1", "survival": "83%"}, {"smiles": "Cn1c(COc2ccccc2C(C)(C)C)nc2ccccc21", "survival": "5% (active)"}, {"smiles": "COC(=O)c1ccc(NC(=O)Cn2cnc3c2c(=O)n(C)c(=O)n3C)cc1", "survival": "80%"}, {"smiles": "CCCn1c2ccccc2c2cnn(CC(=O)NC(C)CC)c(=O)c21", "note": "(centres undefined)", "survival": "72%"}, {"smiles": "Brc1cccc(-c2cnn3c(-c4ccccc4)cc(-c4ccccc4)nc23)c1", "survival": "74%"}, {"smiles": "CCc1ccc(N2CC(C)Cn3c2nc2c3c(=O)n(CC(=O)O)c(=O)n2C)cc1", "note": "(centres undefined)", "survival": "77%"}, {"smiles": "COc1ccccc1Cn1cc(C(=O)c2ccc(Cl)cc2)c(=O)c2ccccc21", "survival": "83%"}, {"smiles": "COc1ccc2oc(=O)c(C(=O)NCCc3c(C)[nH]c4ccc(F)cc34)cc2c1", "survival": "46%"}, {"smiles": "CCOC(=O)c1ccc(-n2c(-c3ccc(C)cc3)c(C)n3c4c(=O)n(C)c(=O)n(C)c4nc23)cc1", "survival": "75%"}, {"smiles": "CCc1cccc(NC(=O)COc2cc(=O)n(CC)c3ccccc23)c1", "survival": "115%"}, {"smiles": "C=C(C)CSc1nc2sc3c(c2c(=O)n1-c1ccccc1)CCC(C)C3", "note": "(centres undefined)", "survival": "84%"}, {"smiles": "CCOc1ccc2[nH]c(=O)c(CN(Cc3cccnc3)S(=O)(=O)c3ccccc3)cc2c1", "survival": "86%"}, {"smiles": "Cc1ccc(C2c3[nH]c4ccccc4c3CCN2C(=O)CSc2ccccc2)cc1", "note": "(centres undefined)", "survival": "69%"}, {"smiles": "O=c1cc(Nc2cccc(Br)c2)[nH]c(=O)[nH]1", "survival": "68%"}, {"smiles": "O=C(Nc1ccc(Cl)cc1)N1CCC(c2ccccc2)C1", "note": "(centres undefined)", "survival": "67%"}, {"smiles": "CCOC(=O)Cn1c(=O)n(-c2ccccc2OC)c2nc(-c3ccccc3)nc(C(N)=O)c21", "survival": "-1% (active)"}, {"smiles": "CCc1cccc(NC(=O)Cn2c(=O)n(CC3CCC(C(=O)NC)CC3)c(=O)c3sccc32)c1", "note": "(centres undefined)", "survival": "83%"}, {"smiles": "Oc1cccc(C(Nc2ccccn2)c2ccc3cccnc3c2O)c1Cl", "note": "(centres undefined)", "survival": "26% (active)"}, {"smiles": "CCC(Sc1nc2ccncc2[nH]1)C(=O)Nc1cc(C)ccc1C", "note": "(centres undefined)", "survival": "132%"}, {"smiles": "Cc1cc(N2CCN(C)CC2)nc2ccc(NC(=O)c3ccccc3F)cc12", "survival": "122%"}]}]}
